Shown are actives, neighbours in structure and some others; about 7.9% of the full set was active somewhere.
HCV inh = HCV inhibition; Huh7.5.1 HCVcc-Cre infection, luciferase reporter, 44 h; Potency, µM (top dose mostly 41.8 µM), most hits filed as inhibitors; 340,000 tested, 3.4% active; active = well fitted inhibition curve with a large enough effect; inconclusive = small, poorly fitted or top-dose-only effect, or another doubt; inactive = no such curve, though single readings can be large or run the other way
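Luciferase read-out (15 sec integration) after a 15 min room-temperature substrate step quantifies HCVcc-Cre infection. Cells, 1,000 per well, had compound added 4 h post-plating, then virus at ~0.5 moi, and were cultured 44 h.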
FMDV antiviral = antivirals against foot and mouth disease virus | FMDV antiviral cell-based qHTS | Potency, µM (doses to about 57.9 µM), usual class: inhibitors | 410,000 tested, 1.2% active | AID 1159524; calls by dose curve; tested in HEK293T cells; note: read-out not given here; nearly all actives have a fitted effect of over 45% in size
HCMV inh = blocks human cytomegalovirus replication; HFF cells, HCMV-luciferase reporter, 72 h; active compounds read low; activity change, negative = inhibition, % at 57.5 µM; 410,000 tested, 4.5% active; AID 1259415; in the data active = activity change below about -60%; inconclusive = no clear call, values can overlap the other calls; inactive = above about -39%
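Human foreskin fibroblasts infected with luciferase-reporter HCMV at MOI 1 PFU/cell, compounds at two doses. Luciferase measured 72 h post infection; normalized to buffer-only basal and Salinomycin (10uM) controls.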
LASV entry inh = blocks Lassa virus binding to or entry into cells | Potency, µM (doses to about 37.9 µM), most hits filed as inhibitors | Lassa virus pseudotype entry inhibition, cell reporter | 300,000 tested, 1.2% active; calls by dose curve; tested in HEK293 cells; note: nearly all actives have a fitted effect of over 50% in size
Marburg entry inh = blocks Marburg virus binding to or entry into cells; AID 540276; Marburg virus pseudotyped entry inhibition, cell reporter; Potency, µM (doses to about 37.8 µM), hits mostly inhibitors; 300,000 tested, 1.8% active; calls by dose curve; tested in HEK293 cells
A number is an active result; n = inactive; u = inconclusive; x = not tested or not shown.

SMILES	HCV inh	FMDV antiviral	HCMV inh	LASV entry inh	Marburg entry inh
Cc1ccnc(NC(=O)c2ccc(C(=O)c3ccccc3)cc2)c1	n	n	n	2.2µM	6.3µM
COc1ccc(C(c2nnnn2Cc2ccccc2)N2CCN(c3nc4ccccc4s3)CC2)cc1 (centres undefined)	u	n	n	11µM	u
CCC(=O)NC(c1ccc(C)cc1)c1cc([N+](=O)[O-])c2cccnc2c1O (centres undefined)	u	u	-97.5	u	u
COc1cc(/C=C/c2nnc3c4ccccc4ncn23)cc(OC)c1OC	2.2µM	n	n	u	u
COCCn1c(C)cc(C(=O)CSc2nnnn2C2CCCC2)c1C	n	12.6µM	u	1.26µM	u
CN(CC1CCCO1)S(=O)(=O)c1ccc(C(=O)Nc2ccc3c(c2)OCO3)cc1 (centres undefined)	n	n	n	n	n
Cc1ccc(C(=O)NCC(=O)OCC(=O)c2ccccc2)s1	n	n	n	x	x
O=c1cc(CN2CCN(Cc3ccccc3)CC2)c2cc(O)ccc2o1	n	n	u	x	x
CCCOc1ccc(CNC(=O)Cc2cccs2)cc1	n	n	n	x	x
COC(=O)CCS(=O)(=O)c1nc(-c2ccccc2)cc(C(F)(F)F)n1	u	15.8µM	x	23.1µM	u
Cc1ccc(NC(=O)CCNS(=O)(=O)c2ccc3[nH]c(=O)oc3c2)c(Cl)c1	n	n	n	n	n
CN(Cc1ccccc1)C(=O)c1cccc(NC(=O)Cc2ccc(NC(=O)C3CCN(C(=O)CCc4ccccc4)CC3)cc2)c1	2.24µM	17.8µM	-91.3	x	x
COc1ccc(N=C2SC(CC(=O)Nc3ccccc3OC)C(=O)N2Cc2ccco2)cc1 (centres undefined)	u	n	n	16.4µM	u
O=C(NCC1OCCc2ccccc21)c1ccc(NC(=O)c2ccccc2Cl)cc1 (centres undefined)	u	14.1µM	u	u	7.94µM
COc1cc(CN2CC(=O)N(c3cccc(Cl)c3C)C2=S)cc(OC)c1OC	n	u	-63	x	x
O=S1(=O)c2ccc(Br)cc2-n2nncc2CN1Cc1ccc(C(F)(F)F)cc1	x	x	x	n	x
CN(CC(=O)Nc1cccc(F)c1)CC(=O)N1CCCCC1	n	n	n	x	x
CN(Cc1ccccc1)C(=O)c1ccc(NC(=O)Cc2ccc(NC(=O)C3CCCN(C(=O)CCc4ccccc4)C3)cc2)cc1 (centres undefined)	2.24µM	u	-67.0	x	x
COc1ccccc1-c1nc2ccccc2nc1-c1ccccc1	n	n	-62.8	u	u
c1cc(Nc2ncnc3sc4c(c23)CCC4)ccn1	n	n	-63.3	n	n
Cc1oc2ncnc(N3CCCCC3)c2c1C(=O)N1CCN(c2ccc(Cl)cc2)CC1	x	n	n	n	x
COc1ccc(Cn2nnnc2C(C(C)C)N2CCN(c3ccccc3OC)CC2)cc1 (centres undefined)	u	25µM	n	u	u
C/C(=N\NC(=O)c1cc(-c2cccnc2)nc2ccccc12)c1ccc(O)cc1O	4µM	n	-94	6.3µM	7.1µM
CC(C)c1c(C(=O)N(C)C2CCN(C)CC2)cnn1-c1nccc(-c2ccco2)n1	x	n	x	x	x
CCCNC(=O)c1ccc(COc2ccc(CCC)cc2OC)o1	u	u	-62	6.3µM	n
SMILES	HCV inh	FMDV antiviral	HCMV inh	LASV entry inh	Marburg entry inh
O=C(COC(=O)c1cccs1)Nc1nc(-c2ccccc2)cs1	n	n	n	u	n
COc1ccc(S(=O)(=O)NCc2cccnc2)cc1NC(=O)c1ccccc1	n	n	n	x	n
CCN(CC)C(=O)CSc1nc2c(sc(=S)n2-c2ccccc2)c(=O)n1Cc1ccco1	10µM	u	-67.5	u	9.2µM
O=S(=O)(NCCNC/C=C/c1ccc(Br)cc1)c1cccc2cnccc12	x	u	x	u	10µM
CCCCn1c(SCC(=O)OCC)nc2c(sc(=S)n2-c2ccccc2OC)c1=O	n	n	u	n	n
CC1=CC(C)(C)Nc2ccc(OC(=O)c3ccco3)cc21	u	x	-81.8	u	u
COc1ccc(Cc2c(-c3ccc(C)cc3)nc3c(C)cc(Br)cn23)c(C)c1	x	n	n	x	x
CSc1nc(-c2ccccc2)nc2ccccc12	x	x	n	x	x
CC(=O)NC(c1ccc(F)c(F)c1)c1nc(-c2cnn(C)c2)cs1 (centres undefined)	x	n	n	x	x
O=C(Nc1ccc(SC(F)F)cc1)c1ccc2nccnc2c1	3.5µM	x	-78	n	u
CCC(C)NC(=O)Cn1c(=O)n(Cc2ccc(C(=O)NCc3ccccc3OC)cc2)c(=O)c2ccccc21 (centres undefined)	x	n	n	n	u
CC(NC(=O)c1cc2sccc2n1Cc1ccc(F)cc1)c1ccccc1 (centres undefined)	x	n	-85.5	n	n
O=C(CC1CCCCC1)N1CCC(c2nc(-c3ccc(S(=O)(=O)N4CCCC4)cc3)no2)CC1	u	n	n	u	u
Cc1cc(C)c2nc(N(Cc3cccnc3)C(=O)Cc3ccccc3)sc2c1	x	n	n	n	x
COc1ccc(C(=O)Nc2nc(C)c(C(C)=O)s2)cc1S(=O)(=O)N1CCOCC1	n	n	-92	x	x
Cc1cccc(NC(=O)c2cc(NC(=O)C3CCCCC3C(=O)O)ccc2N2CCOCC2)c1 (centres undefined)	x	n	n	n	n
NNC(=O)c1nc(-c2ccccc2)cc(-c2ccccc2)n1	n	n	-63	x	x
CC(C)C1C(=O)Nc2ccc(S(=O)(=O)NCCc3ccc(Cl)cc3)cc21 (centres undefined)	x	n	n	n	x
Cc1cc(S(=O)(=O)Nc2cc3c(cc2N2CCOCC2)n(C)c(=O)n3C)ccc1F	x	n	n	u	n
C#Cc1ccc(-n2nc3ccccc3c2OC)cc1	x	x	n	x	x
CCN1C(C(=O)c2ccccc2)=C(OC(=O)c2ccc(OC)cc2)c2ccccc2S1(=O)=O	x	n	-68	n	n
COc1ccc(Nc2nc(N)nc(CN3CCc4ccccc4C3)n2)cc1	n	n	n	x	x
Cc1ccc2nc(-c3cccc(Cl)c3)c(Cc3ccsc3)n2c1	x	x	n	x	x
NNc1nc(-c2ccccc2)cc(-c2ccccc2)n1	13µM	n	n	x	x
COc1ccc(-n2cc(-c3ccc(OC)c(OC)c3)[nH]c2=S)cc1	u	n	n	x	x
N#CCCN(C(=O)COC(=O)c1cccc(S(=O)(=O)N2CCCC2)c1)c1ccc(F)cc1	x	n	-75	n	n
CCn1c(C)nc2cc(C(=O)OC(C(F)(F)C(F)F)C(F)(F)C(F)F)ccc21	u	n	n	u	14.1µM
COc1ccccc1NC(=S)NC1CCCCC1	u	n	n	u	u

Assay outcomes from PubChem BioAssay.
